# Sampled rows, rich in hits. Any-hit rate of the full collection: about 5.5%.
# CBFb RUNX1 block: qHTS Assay for Compounds Blocking the Interaction Between CBF-beta and RUNX1 for the Treatment of Acute Myeloid Leukemia. Runt-related transcription factor 1 (Homo sapiens) + Core-binding factor subunit beta …. 230,000 tested, under 10 active. Potency, µM (series often up to 59.8 µM), most hits filed as inhibitors. AlphaScreen CBFb-His/RUNX1-biotin binding, biochemical
#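 Bead-based AlphaScreen assay; binding partners His-tagged CBF-beta and biotinylated RUNX1 at 30 nM each. Compound exposure 15 min after a 20-min protein preincubation; bead step 90 min; all steps at room temperature.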
# MBNL1 CUG block: qHTS Assay for Inhibitors of MBNL1-poly(CUG) RNA binding. 280,000 tested, 0.036% active. Muscleblind-like protein 1 (Homo sapiens), Q9NR56. Potency, µM (series often up to 57.5 µM), hits mostly inhibitors. TR-FRET MBNL1-His/biotin-(CUG)12 binding, 665/545 ratio; active = well fitted inhibition curve with a large enough effect in the signal ratio, with a control signal flat, not every such curve was filed as active; inconclusive = small, poorly fitted or top-dose-only effect, or effect the other way, or a change in a side signal; inactive = no such curve, though single readings can be large or run the other way; the % refers to the signal ratio
# Target sequence (Q9NR56 whole entry, looked up): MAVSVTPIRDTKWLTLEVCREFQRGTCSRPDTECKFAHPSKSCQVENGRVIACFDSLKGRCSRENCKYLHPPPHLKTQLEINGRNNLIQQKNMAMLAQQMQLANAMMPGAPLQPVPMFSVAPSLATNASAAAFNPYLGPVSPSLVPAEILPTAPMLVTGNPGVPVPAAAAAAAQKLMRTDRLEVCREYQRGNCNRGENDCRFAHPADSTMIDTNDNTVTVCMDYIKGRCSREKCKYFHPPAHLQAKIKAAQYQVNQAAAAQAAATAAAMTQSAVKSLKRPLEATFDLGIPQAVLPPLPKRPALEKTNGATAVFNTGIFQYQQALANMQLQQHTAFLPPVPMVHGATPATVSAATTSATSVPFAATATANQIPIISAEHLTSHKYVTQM
#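 Compound titration spanned 92 nM–58 uM against the MBNL1-His/biotin-(CUG)12 complex. After 60 min at room temperature with 5 nM streptavidin-XL665 and 0.055 ng/ul terbium anti-His, ratiometric 665/545 nm emission (Ex 340 nm) normalized to controls.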
# Six1-Eya2 blk: qHTS Assay for Inhibitors of the Six1/Eya2 Interaction; AlphaScreen GST-Six1/His-Eya2 binding, biochemical; hits give low values; AID 651725, 2012; activity change, % (test concentration not listed); 360,000 tested, 0.56% active; in the data active = activity change below about -65%; inconclusive = mostly about -30% to -63%
#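 Homogeneous AlphaScreen proximity assay pairing GST-Six1 with His-tagged Eya2 (added as 5X mix: 250 nM and 500 nM) in 50 mM Tris pH 8.0, 300 mM NaCl, 1 mM TCEP. Glutathione donor and nickel acceptor beads; 1 h, 37 °C, dark.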
# RORgamma inh: qHTS for inhibitors of ROR gamma transcriptional activity | Nuclear receptor ROR-gamma (Mus musculus), P51450 | Drosophila S2 Gal4-RORgamma UAS-luciferase reporter, 20 h | Potency, µM (highest dose often 53.6 µM), hits mostly inhibitors | 310,000 tested, 5.4% active; also: nearly all actives have a fitted effect of over 60% in size
#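 In this cell-based reporter format, copper sulfate (700 uM final) drives Gal4–ROR gamma fusion expression from a metallothionein promoter in Drosophila Schneider cells; compounds preincubated 1 hr, reporter read after 20 hr at ambient temperature.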
# CtBP-E1A blk: qHTS Assay for Inhibitors of the CtBP/E1A Interaction; CtBP / adenovirus E1A interaction (AlphaScreen); AlphaScreen GST-E1A/His-CtBP binding, 1536-well; hits give low values; activity change, % (test concentration not listed); 340,000 tested, 0.49% active; AID 651724, 2012; in the data active = activity change below about -65%; inconclusive = mostly about -30% to -63%
#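 Protein mix (5X: 125 nM each GST-E1A, His-CtBP) was incubated with pinned compound 2 h at 37 deg C in dark, in 50 mM Tris pH 8.0 buffer with 300 mM NaCl. Glutathione donor and nickel acceptor beads followed; AlphaScreen signal read after 1 h.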
# VP16 counter: VP16 counterscreen qHTS for inhibitors of ROR gamma transcriptional activity; Drosophila S2 Gal4-VP16 UAS-luciferase, luminescence, 20 h; AID 2546, 2010; 310,000 tested, 3.5% active; Potency, µM (series often up to 53.6 µM), hits mostly inhibitors;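 also: Gal4-VP16 expression switched on by copper sulfate through the metallothionein promoter; nearly all actives have a fitted effect of over 50% in size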
# A number is an active result; i = inactive; ? = inconclusive; nt = no result shown; [ ] = remark or other dose. Unless noted, calls follow the shape of the dose curve; as a rule, active = well fitted curve in the direction sought with a large enough effect; inconclusive = small, poorly fitted or top-dose-only effect, or another doubt; inactive = no such curve, though single readings can be large; an effect the other way counts as inactive or inconclusive.
SMILES,CBFb RUNX1 block,MBNL1 CUG block,Six1-Eya2 blk,RORgamma inh,CtBP-E1A blk,VP16 counter
COc1ccc(-n2nc([N+](=O)[O-])c(=NCCC3=CCCCC3)n2O)cc1,?,?,-69.6,i,?,i
C/C(=N\NC(=O)c1c[nH]c2ccccc12)c1ccccn1,?,i,-93,3.5µM,-93,?
Nc1c(-c2ccc(Cl)cc2)cnc2c(-c3ccccc3)cnn12,nt,i,i,22µM,i,i
CC1(C)C2CCC(C2)C1C/C=N/NC(N)=S (centres undefined),i,nt,i,1.8µM,i,4µM
COCCn1c(SCC(=O)N2CCCCC2)nc2c(c1=O)SC(C)C2 (centres undefined),nt,i,i,i,i,i
COc1cccc(NC(=S)N2C3CCCC2CC(NC(=O)C2CC2)C3)c1 (centres undefined),nt,i,i,i,i,i
CCOC(=O)/C(=N\Nc1ccc(Cl)cc1)Sc1nnc(-c2ccc(OC)cc2)n1C,i,i,i,4.5µM,i,6.3µM
Cc1ccc(NC(=O)NCc2c(C)nn(C)c2C)cc1Cl,i,i,i,i,i,?
COc1cccc(OC)c1C(=O)NC(=S)NNC(=O)[C@H]1C[C@@H]1c1ccccc1,i,?,i,4µM,i,i
O=C1c2ccccc2C(=O)C1c1ccncc1,i,?,?,?,?,11µM
CC(=O)c1ccc(C)cc1OC(=O)c1cccc(F)c1,i,i,i,i,i,i
Cc1cc2c(n1-c1ccc(C(=O)O)cc1)CCCCC2,nt,i,nt,i,nt,i
O=c1[nH][nH]c2c1C(C1CCCCC1)OC(C1CCCCC1)C2 (centres undefined),nt,nt,i,nt,i,nt
COc1ccc(C2CC(c3ccc(OC)cc3)n3nc(NC(=O)c4ccco4)nc3N2)cc1 (centres undefined),i,i,i,6.3µM,i,16µM
COc1ccc(C)cc1NC(=O)CN1CCN(C/C=C/c2ccccc2)CC1,i,i,i,10µM,i,?
COc1ccccc1C(=O)Nc1ccc(OC(C)C(=O)N2CCOCC2)cc1 (centres undefined),nt,nt,i,nt,i,nt
Cc1ccc2ccccc2c1C(O)c1ncc(-c2ccc(Cl)cc2)[nH]1 (centres undefined),nt,nt,i,nt,i,nt
COC(=O)Nc1ccc(S(=O)(=O)N2CCC(C(=O)NCc3ccc4c(c3)OCO4)CC2)cc1,nt,nt,i,nt,i,nt
CCc1ccccc1NC(=S)N(Cc1cccs1)C1CCCC1,i,i,i,11µM,i,i[10 µM]
CC1(C)C2(Cl)C(Cl)C(Cl)C(Cl)(C(Cl)Cl)C1(Cl)C2Cl (centres undefined),nt,nt,nt,i,nt,i
O=C(CCc1ccccc1)NC(=S)Nc1ccccc1Br,i,i,i,3.55µM,i,?
CC(=O)c1ccc(OCc2ccc(C(=O)c3ccccc3)cc2)cc1,i,i,i,?,i,?
Cc1ccc(NC(=S)N2CCCN(Cc3ccc(F)cc3)C2)c(C)c1,i,i,i,13µM,i,?
O=C(NC(=S)NNC(=O)c1ccccc1O)c1ccc([N+](=O)[O-])cc1,nt,i,-86.4,i,nt,i
O=C(CNC(=O)C1COc2ccccc2O1)N/N=C/c1ccc(O)cc1O (centres undefined),i,nt,-88,13µM,-88,i
SMILES,CBFb RUNX1 block,MBNL1 CUG block,Six1-Eya2 blk,RORgamma inh,CtBP-E1A blk,VP16 counter
CC(=O)N1C2(C=CC1(C)C(=O)NCc1ccccn1)CCCCC2 (centres undefined),i,nt,nt,11.2µM,nt,?
O=S(=O)(Cc1cc(N2CCOCC2)nc(-c2ccccn2)n1)c1ccccc1,i,nt,i,15.8µM,i,i
CC(OC(=O)c1ccc(C#N)cc1)C(=O)Nc1ccc(Cl)cn1 (centres undefined),nt,nt,i,nt,i,nt
CCCCNS(=O)(=O)c1cc2c3c(c1)CCN3C(=O)CC2,nt,i,i,i,nt,i
S=c1[nH]nc(-c2cccnc2)n1/N=C/c1ccc(Br)s1,i,i,i,?,i,?
O=c1c2nncn2c2cccnc2n1CCNc1ncc(C(F)(F)F)cc1Cl,i,i,i,i,i,i
CN(C)c1ccc(/C=N/n2c(-c3ccccc3Br)n[nH]c2=S)cc1,i,i,i,3.55µM,i,i
COc1cc(NS(=O)(=O)c2ccc3c(c2)C(C)(C)C(=O)N3C)cc(OC)c1,nt,i,i,i,i,i
Cc1ccccc1CN(c1ccc(C(=O)N2CCN(C)CC2)cc1)S(C)(=O)=O,nt,nt,i,nt,i,nt
NC(=O)c1ccc(N=Nc2c(O)c3ccccc3[nH]c2=O)cc1,i,?,nt,i,nt,i
CC(C)(C)c1cc(CCC(=O)NNC(=O)c2ccco2)cc(C(C)(C)C)c1O,i,i,i,i,i,i
Cn1c(=O)c2cc(NC(=O)OCCF)ccc2n1Cc1cccc(C(F)(F)F)c1,nt,nt,i,nt,i,nt
CCN(CC)c1ccc(/C=C2\C(=O)N(c3nnc(C)c(=O)[nH]3)N=C2C)cc1,nt,i,-92,?,-92,?
CCCn1nnnc1NC(=O)COc1ccc(Br)cc1,i,i,i,2.51µM,i,7.08µM
O=C(Cc1ccccc1[N+](=O)[O-])NCCCc1ccccc1,nt,i,i,0.22µM,i,i
COc1ccc(N2CCN(C(=O)CCC(=O)N3CCOc4ccc(Cl)cc43)CC2)cc1,nt,i,i,?,i,i
CCOC(=O)c1c(C)[nH]sc1=S,i,i,i,6.3µM,i,?
COc1ccc(-n2c(COc3ccc(Cl)cc3Cl)n[nH]c2=S)cc1,nt,nt,i,nt,i,nt
C=CCOC(=O)N[C@@H](c1ccc(Br)cc1)C(C(C)=O)C(C)=O,i,nt,nt,i,nt,i
CC(=O)C1=CCC(c2ccc(F)cc2)N(S(=O)(=O)c2ccc(C)cc2)C1 (centres undefined),nt,nt,i,nt,i,nt

# Compound activity from PubChem BioAssay.
